Reference: PubChem BioAssay AID1628 (Sanford-Burnham Center for Chemical Genomics, 2009)
Out of some 190,000 compounds screened, about 930 (0.49%) were called active. The list shows a part of the results. Results with a measured potency or affinity are listed apart. A number with no mark means an inactive call.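 Rule for the calls: active = z-score of insulin promoter reporter brightness in nuclei below -3 at 5 µM, with at least 500 cells counted; inconclusive = wells with under 500 cells, flagged as toxic or sparse; inactive = the rest.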

experiment: insulin promoter down-regulators in MIN6 cells, imaging, high-content screening, mouse beta cells (AID 1628); conditions: MIN6 insulin promoter GFP reporter, at 5 µM, stronger effect = lower value

Compound	z-score
Cc1cc(C(=O)COc2ccc(-c3nnco3)cc2)c(C)n1Cc1ccccc1	-4.66 (active)
Clc1ccccc1CN(Cc1ccccc1)C(c1cccs1)c1nnnn1C1CCCC1 (stereo unspecified)	-6.23 (active)
CC(C)NC(=O)/C(C#N)=C\c1ccc(N(C)C)o1	11.5
Cc1ccc(CNc2ccc3c(c2)OCO3)cc1	5.54
COC(=O)Cc1c(C)nc2nc(NCc3ccccc3OC)[nH]n2c1=O	4.27
Cc1ccc(-c2cc(-c3ccco3)c3c(N)c(C(=O)NN)oc3n2)cc1	3.03
CC(C)C(c1nnnn1C1CCCC1)N1CCOCC1 (stereo unspecified)	3.02
COc1ccc(-c2cc(=O)c3cc(OC)ccc3o2)cc1	-0.37
CCOC(=O)C1C(=O)C=C(c2cccc(NS(C)(=O)=O)c2)CC1c1ccco1 (stereo unspecified)	-3.47 (active)
COc1cc(NC(=O)CN(C)Cc2ccc(OC(F)F)cc2)c(C)cc1[N+](=O)[O-]	-4.52 (active)
CCN(CC)c1ccc(/C=N/N2CCN(Cc3ccc(Cl)cc3)CC2)c(O)c1	-5.88 (active)
CC(C)OC(=O)CN1C(=O)S/C(=C/c2ccc(N3CCCCC3)o2)C1=O	6.58
Cn1c(=O)c(N)c2c3c(c(Br)ccc31)C(=O)c1ccccc1-2	16.9
Cc1cc2c(=O)n(Cc3ccco3)c(SCC(=O)c3ccc(Cl)s3)nc2s1	-9.67 (active)
CCNC(=S)N/N=C/c1ccc(-c2ccccc2)o1	-3.35 (active)
CC(C)(C)c1ccc(C(=O)c2c[nH]c(C(=O)NCC3CCCO3)c2)cc1 (stereo unspecified)	-4.57 (active)
CCOc1ccc(NS(=O)(=O)c2ccc(NS(=O)(=O)c3ccccc3)cc2)cc1	7.53
O=C(NCc1ccccn1)C(=O)NCC(c1ccco1)N1CCN(c2ccc(F)cc2)CC1 (stereo unspecified)	1.32
O=C(N/N=C\c1cn(-c2ccccc2)nc1-c1ccccc1)c1ccc(Br)o1	3.24
CCC(Sc1nnc(C)s1)C(=O)Nc1nccs1 (stereo unspecified)	1.54
O=C(CSc1nc2[nH]ncc2c(=O)n1-c1ccccc1)NCCc1ccccc1	2.5
Cc1cccc2cc(CN(Cc3cccs3)C(c3nnnn3C3CCCC3)C(C)C)c(=O)[nH]c12 (stereo unspecified)	-4.88 (active)
Cc1cc(C)n(-c2ccc(C(=O)OCC(=O)N(CC(C)C)C3CCS(=O)(=O)C3)cc2)n1 (stereo unspecified)	3.33
O=S(=O)(c1ccc(Br)cc1)N1CCN(c2cc(-c3ccccc3)nc3ncnn23)CC1	-6.61 (active)
COC(=O)c1c(NC(=O)CN2CCN(Cc3ccc4c(c3)OCO4)CC2)sc(C)c1C	-5.05 (active)
Cn1ccc(=S)c2ccccc21	3.38
